An excerpt weighted towards active compounds, which were near 7.2% of everything screened.
NPR1 antag – Natriuretic polypeptide receptor (hNpr1) antagonism - Primary qHTS; HEK293 hNpr1 GloSensor cGMP, ANP-stimulated luminescence; 76,000 compounds, 1.6% hits; Potency, µM (doses to about 46.3 µM), most hits filed as inhibitors; Atrial natriuretic peptide receptor 1 (Homo sapiens), P16066; calls by dose curve; also: nearly all actives have a fitted effect of over 60% in size
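HEK293 cells stably expressing human Npr1 and cGMP GloSensor pGS-40F, loaded 2 h with 2% GloSensor reagent, given compound 30 min at room temperature. Luminescence read before and 20 min after 0.1 nM hNppA.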
3T3 cytotox – Cytotoxic Profiling in NIH 3T3 Cell Line of Diverse Libraries Using Quantitative High-Throughput Screening; NIH 3T3 viability, CellTiter-Glo ATP luminescence, 48-72 h; 94,000 compounds, 4.3% hits; Potency, µM (highest dose often 96.7 µM), actives largely listed as inhibitors; AID 1345082, 2018; also: nearly all actives have a fitted effect of over 55% in size
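Mouse fibroblast NIH 3T3 cells, 400 per well, received compound via pintool and were incubated for 48 or 72 hr prior to CellTiter-Glo ATP luminescence measurement.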
HEK293 viab – GF-AFC viability counterscreen for inhibitors of alpha-synuclein gene (SNCA) expression | HEK-293-SNCA-luc viability, GF-AFC fluorescence, 24 h | Potency, µM (titrated, usually from 57.1 µM), most hits filed as cytotoxic | 150,000 compounds, 0.12% hits; also: nearly all actives have a fitted effect of over 30% in size
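HEK-293-SNCA-luc cells (1500/well) plated 24 h, then exposed 24 h to a dilution series; GF-AFC added 30 min at 37C, fluorescence 405/540 nm; normalised to medium-only and DMSO wells, Hill fit.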
Luciferase inh – Firefly luciferase inhibition profiling of diverse chemical library using quantitative high-throughput screening | Luciferin 4-monooxygenase (Photinus pyralis), P08659 | purified P. pyralis luciferase, luminescence, biochemical | Potency, µM (top dose mostly 115 µM), usual class: inhibitors | 76,000 compounds, 2.5% hits | AID 1347043, 2019; also: nearly all actives have a fitted effect of over 65% in size
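Purified P. pyralis luciferase (10nM final) in 50mM Tris acetate pH 7.5, 10mM Mg acetate, 0.01% Tween-20, 0.05% BSA with 10uM D-luciferin and 10uM ATP. Compounds titrated qHTS. Luminescence imaged on CCD.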
SNCA expr inhib – Primary qHTS assay for inhibitors of alpha-synuclein gene (SNCA) expression; HEK-293 SNCA-luciferase knock-in, luminescence, 24 h; Potency, µM (doses to about 57.2 µM), usual class: inhibitors; 140,000 compounds, 0.17% hits; also: nearly all actives have a fitted effect of over 45% in size
HEK cytotox – Cytotoxic Profiling in HEK 293 Cell Line of Diverse Libraries Using Quantitative High-Throughput Screening; HEK 293 viability, ATP luminescence (CellTiter-Glo), 48-72 h; 94,000 compounds, 6.6% hits; Potency, µM (doses to about 115 µM), most hits filed as inhibitors; also: nearly all actives have a fitted effect of over 60% in size
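Cells seeded first (HEK 293, 250 cells/well), then compound added by pintool. Incubation ran 48 or 72 hr at 37 degree Celsius. CellTiter-Glo was added and luminescence imaged after 10 min at room temperature.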
Large screens that a line does not name were inactive. Unless noted, calls follow the shape of the dose curve; as a rule, active = well fitted curve in the direction sought with a large enough effect; inconclusive = small, poorly fitted or top-dose-only effect, or another doubt; inactive = no such curve, though single readings can be large; an effect the other way counts as inactive or inconclusive.

Cn1ncc2c(C(=O)NCc3cccc(Cl)c3)cc(-c3ccc(F)cc3)nc21	3T3 cytotox inconclusive, HEK293 viab inconclusive, HEK cytotox 35µM (no result: NPR1 antag, Luciferase inh)
Cc1nc(CCC(=O)NCc2ccc3[nH]c(-c4ccccc4F)c(C)c3c2)n[nH]1	3T3 cytotox inconclusive, Luciferase inh 15.8µM, HEK cytotox inconclusive
CC(C)(C)OCC(O)CN1CCC(=O)N(Cc2ccccc2)Cc2cc(F)ccc21 (configuration not stated)	3T3 cytotox inconclusive, HEK cytotox 45µM (no result: NPR1 antag, HEK293 viab, Luciferase inh, SNCA expr inhib)
CCCCN1CCN(C(=O)CCc2cc3ccc(C)cc3[nH]c2=O)CC1	none
CN(C)CCCC(=O)N1Cc2ccccc2CC2(CCCCN2Cc2ccccc2)C1 (configuration not stated)	3T3 cytotox inconclusive, HEK cytotox 79µM (no result: NPR1 antag, Luciferase inh)
O=C(Nc1cccc2ccccc12)O[C@@H]1CO[C@H]2[C@@H]1OC[C@@H]2NC(=S)Nc1ccc(Cl)cc1	3T3 cytotox inconclusive, SNCA expr inhib inconclusive, HEK cytotox 39.8µM
Cc1ccccc1-c1nccc2c(=O)cc(-c3ccncc3)oc12	3T3 cytotox inconclusive, SNCA expr inhib inconclusive, HEK cytotox 100µM
O=C([C@@H]1C[C@H](Oc2cccnc2)CN1C(=O)c1cccnc1)N1CCCC1	SNCA expr inhib inconclusive
O=C(NCC(F)F)C1CCCN(Cc2cccc(-c3cccs3)c2)C1 (configuration not stated)	3T3 cytotox inconclusive, HEK cytotox 89µM (no result: NPR1 antag, Luciferase inh)
CN(Cc1ccccc1)Cc1ccc(-c2ccccc2)cc1	HEK cytotox inconclusive
O=c1[nH]c(C2CCCN(Cc3ccc(Cl)cc3)C2)nc2ccc(F)cc12 (configuration not stated)	NPR1 antag inconclusive, HEK cytotox inconclusive
CCc1nc2c(c(-c3ccc(Cl)cc3)n1)CCN(Cc1ccc(C(F)(F)F)cc1)CC2	HEK cytotox 50.1µM
COc1cncc(Nc2cnc3ccc(-c4ccc(OC)nc4)nn23)c1	HEK cytotox inconclusive
Cc1ccc(C2=NC3(CCN(C(=O)c4ccc5c(c4)OCO5)CC3)ON2)cc1	Luciferase inh 35µM, HEK cytotox inconclusive
O=C(NCc1ccccc1)C1CCCN(Cc2cccc(-c3cccs3)c2)C1 (configuration not stated)	3T3 cytotox 32µM, HEK cytotox inconclusive (no result: NPR1 antag, HEK293 viab, Luciferase inh, SNCA expr inhib)
CC(=O)N1CCC(N2CCN3C(=O)N(Cc4ccccn4)C[C@H]3C2)CC1	none
O=c1cc(-c2ccncc2)oc2c(-c3cccc4[nH]ccc34)nccc12	3T3 cytotox inconclusive, HEK cytotox 25µM
CC(C)NC(=O)N1CCC2(CC1)CN(C(=O)c1cccc3[nH]ccc13)Cc1ccccc1O2	HEK cytotox inconclusive (no result: NPR1 antag, Luciferase inh)
CC(=O)Nc1cccc(-c2ccc3ncn(Cc4ccccn4)c(=O)c3n2)c1	HEK cytotox inconclusive
CC1(C(=O)NC2CCOCC2)COCc2cnc(Nc3ccccc3)nc21 (configuration not stated)	3T3 cytotox inconclusive
COc1cccc(-c2ccc(C(=O)N3CCC(NC(=O)c4cccc(Cl)c4)CC3)cc2)c1	3T3 cytotox inconclusive, HEK cytotox inconclusive (no result: NPR1 antag, Luciferase inh)
CN(C)c1ccc(-c2noc([C@@H]3CCCN3Cc3ccc(CO)o3)n2)cn1	Luciferase inh inconclusive
Cc1noc([C@@H]2CN(C(=O)c3ccc4[nH]ccc4c3)C[C@H]2CO)n1	none
CN1CCC(Cn2ccc3c(N4CCOCC4)nc(-c4cccc5[nH]ccc45)cc32)CC1	3T3 cytotox 35µM, HEK293 viab inconclusive, HEK cytotox 63µM
CCCCc1ccc(NC(=O)CN2C(=O)NC(c3ccc(Cl)cc3)C3=C2COC3=O)cc1 (configuration not stated)	3T3 cytotox 20µM, HEK293 viab inconclusive, SNCA expr inhib 12.6µM, HEK cytotox 20µM

Compound activity: PubChem BioAssay, National Center for Advancing Translational Sciences (NCATS)
